# Most compounds without a hit are left out; they make up all but 0.31% or so of the library.
# TRPV1 potentiator: enhances activation of the human vanilloid receptor TRPV1; 0.02% of 320,000 active; potentiation, % at 8.33 µM; TRPV1-expressing cells, Fluo-8 calcium influx, capsaicin EC20 potentiation; in the data active = potentiation above about 80%; inconclusive = between about 30% and that limit; also: 0% is about no effect
# Target sequence (Q8NER1 whole entry, looked up): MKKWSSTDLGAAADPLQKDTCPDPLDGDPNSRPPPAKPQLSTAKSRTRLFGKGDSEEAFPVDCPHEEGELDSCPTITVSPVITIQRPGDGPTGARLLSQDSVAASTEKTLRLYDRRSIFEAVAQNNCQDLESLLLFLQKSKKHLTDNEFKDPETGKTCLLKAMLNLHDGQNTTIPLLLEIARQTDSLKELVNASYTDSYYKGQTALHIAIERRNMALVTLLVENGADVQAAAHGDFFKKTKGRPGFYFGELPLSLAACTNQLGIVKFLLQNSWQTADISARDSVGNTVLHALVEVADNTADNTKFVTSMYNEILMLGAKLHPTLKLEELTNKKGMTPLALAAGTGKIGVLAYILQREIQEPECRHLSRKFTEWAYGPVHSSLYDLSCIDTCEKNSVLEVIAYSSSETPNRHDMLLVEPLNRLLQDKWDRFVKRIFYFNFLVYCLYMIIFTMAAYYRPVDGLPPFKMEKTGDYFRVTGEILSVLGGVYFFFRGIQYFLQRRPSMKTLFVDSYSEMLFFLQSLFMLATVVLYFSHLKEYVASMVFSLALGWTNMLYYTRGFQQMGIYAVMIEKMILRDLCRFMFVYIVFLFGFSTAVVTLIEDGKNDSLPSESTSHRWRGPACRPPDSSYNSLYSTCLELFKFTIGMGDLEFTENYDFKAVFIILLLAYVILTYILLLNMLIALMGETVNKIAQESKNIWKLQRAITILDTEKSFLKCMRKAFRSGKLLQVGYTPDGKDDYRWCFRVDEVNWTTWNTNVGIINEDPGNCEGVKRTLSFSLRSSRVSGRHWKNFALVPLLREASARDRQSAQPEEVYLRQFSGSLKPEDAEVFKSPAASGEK
#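 Fluo-8 calcium influx in TRPV1-expressing cells, kinetic read (ex 480/em 520 nm). Compound added and read 3 min for agonist activity, followed by capsaicin at EC20 final and 2 min further read for enhancement.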
# TRPV1 agonist: activates the human vanilloid receptor TRPV1. TRPV1-expressing cells, Fluo-8 calcium influx, agonist mode. activation, % at 8.33 µM. 0.19% of 320,000 active. Q8NER1; in the data active = activation above about 80%; inconclusive = between about 30% and that limit; also: 0% is about no effect
#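 Fluo-8 calcium influx in TRPV1-expressing cells, kinetic read (ex 480/em 520 nm). Compound added and read 3 min for agonist activity, followed by capsaicin at EC20 final and 2 min further read for enhancement.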
# TRPML1 ag: activates the human TRPML1 channel. TRPML1-expressing cells, Ca2+ dye fluorescence, FDSS. activation, % (concentration not given with the values). 0.12% of 410,000 active. Q9GZU1. AID 624414; in the data active = activation above about 50%; inconclusive = mostly about 30% to 49%; also: 0% is about no effect
#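 TRPML1-DL cells, Tet-induced overnight (~16 h, 37 degrees C), loaded 45-90 min at room temperature with Ca8 no-wash calcium dye plus quencher. FDSS fluorescence: 10 s baseline, compound pin-transfer, 110 s agonist read, then EC80 54-4 (4uM final) and 110 s antagonist read.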
# TRPML1 inh: inhibitors of human TRPML1 channel. TRPML1-inducible cells, Ca2+ dye fluorescence, FDSS; active compounds read low; inhibition of EC80 agonist-evoked calcium signal. 0.02% of 390,000 active. Q9GZU1. activity change, negative = inhibition, % (test concentration not listed); in the data active = activity change below about -50%; inconclusive = between about -30% and that limit;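 also: stimulus is agonist 54-4 at its EC80 concentration; % is scaled to controls: 0 for no effect and ±100 for the full control effect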
#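 TRPML1-DL cells, Tet-induced overnight (~16 h, 37 °C) at 1,500 cells/well, were loaded with Ca8 no-wash dye plus quencher for 45-90 min at room temperature. Compounds were pinned during FDSS kinetic reading; agonist 54-4 at EC80 (4 uM final) then added.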
# The depositor's hits bear a star; ? = inconclusive; . = not tested or not shown; ! = not active in a repeat.
SMILES,TRPV1 potentiator,TRPV1 agonist,TRPML1 ag,TRPML1 inh
Cc1ccc(S(=O)(=O)N2C[C@H]3C(=O)C[C@@H](c4ccccc4)N(S(=O)(=O)c4ccc(C)cc4)[C@H]3C[C@H]2c2cccc3ccccc23)cc1,.,.,56*,-2
CCC(Cn1nnc2ccccc2c1=O)NC(=O)Nc1ccc(C)c(C)c1 (configuration not stated),.,.,0,-69*
Cc1cccc(C)c1NC(=O)c1ccc(-c2ccc(Cl)cc2Cl)o1,5,-2,3,64
CCc1ccc(NC(=O)c2onc(C)c2Cl)cc1,-6,89*,2,-4
COc1cc2c(c(OC)c1)C(c1ccncc1)CC(=O)N2 (configuration not stated),-10,1,0,-1
Cc1ccnc2ccc3ccccc3c12,.,.,0,.
Cc1nc(Nc2cccc(Cl)c2)c2oc3ccccc3c2n1,14,86*,1,5
O=c1oc2ccc3ccccc3c2cc1-c1nnc(Nc2ccccc2F)s1,.,.,0,0
N#C/C(=C/c1ccc(-c2ccc(S(N)(=O)=O)cc2)o1)C(=O)Nc1ccccc1,11,-1,1,-17
Cc1c(OCC(=O)N2CCC(C(=O)O)CC2)ccc2c1oc(=O)c1ccccc12,?,-1,.,.
Cc1ccc(CNC(=O)CO/N=C/c2ccc(C(C)(C)C)cc2)cc1,8,?,2,2
COc1ccc(Cn2nc(-c3ccccc3)c(N3CCCCC3)cc2=O)cc1,14,85*,1,1
Clc1ccc(/C=C/c2ccnc3ccccc23)c(Cl)c1,.,.,0,.
CC(C)(C)c1cc(CCC(=O)NCc2ccncc2)cc(C(C)(C)C)c1O,-12,91*,0,-4
Cc1ccccc1-c1nc(CN2CCC(C(=O)NC(C)C)CC2)c(C)o1,.,.,0,5
COc1cccc(CN(CC2CCCO2)S(=O)(=O)c2ccc(S(=O)(=O)N(C)C)cc2)c1 (configuration not stated),-11,12,87*,-11
CCCN(CCC)C(C)C(=O)NCC1(c2ccccc2)CCCC1 (configuration not stated),-32,?,107*,?
Cc1ccccc1CNC(=O)c1cc2cc(S(=O)(=O)N3CCCCC3)ccc2n1C,.,.,0,4
C#CCN(Cc1ccc(OC)cc1)S(=O)(=O)C=C,.,.,-1,.
Cc1ccc([C@@H]2CC(=O)[C@@H]3CN(S(=O)(=O)c4ccc(C)cc4)[C@H](c4cccc5ccccc45)C[C@@H]3N2S(=O)(=O)c2ccc(Cl)cc2)cc1,.,.,1,2
CC(C)(C)c1ccc(C(=O)NC(=S)NNC(=O)c2cccs2)cc1,-20,?,74*,-16
CC(=O)Nc1ccc(S(=O)(=O)O)c2cc(S(=O)(=O)O)c(N=Nc3ccc(N=Nc4ccc(S(=O)(=O)O)cc4)c4ccc(S(=O)(=O)O)cc34)c(O)c12,.,.,-1,.
O=C(Nc1ccncc1)C1CCN(S(=O)(=O)c2ccccc2)CC1,2,-3,0,14
CCC(c1nnnn1-c1c(C)cccc1C)N1CCN(C/C=C/c2ccccc2)CC1 (configuration not stated),.,.,0,.
O=c1oc2ccccc2cc1-c1nc2c(s1)CCc1ccccc1-2,-1,1,7,-20
SMILES,TRPV1 potentiator,TRPV1 agonist,TRPML1 ag,TRPML1 inh
CN1c2ccccc2-c2nc(SCC(=O)Nc3ccccc3)ncc2S1(=O)=O,.,.,1,10
CCOc1ccc(CCNC(=O)c2sc3ncccc3c2-n2cccc2)cc1OCC,.,.,3,13
Cc1ccccc1CN1C(=O)c2ccccc2Sc2ccc(C(=O)NCCc3ccccc3)cc21,.,.,3,40
Cc1[nH]c2ccccc2c1C(=O)C(=O)NC1CC(=O)N(c2ccccc2)C1 (configuration not stated),.,.,-1,-2
O=c1oc2cc(O)ccc2cc1-c1nnc(Nc2ccccc2F)s1,.,.,71*,3
O=C(CN1CCN(CC(=O)Nc2ccccc2Cl)CC1)NCC1(N2CCOCC2)CCCCC1,3,0,98*,-10
CN(C)c1ccc(/C=C/c2ccc3ccccc3n2)cc1,14,26,52*!,-11
COc1ccc(N=Nc2nc3ccc(Br)cc3n2C)cc1,-11,1,54*,-6
CC(C)(C)n1nnnc1C(c1ccccc1)N1CCN(c2ncc(C(F)(F)F)cc2Cl)CC1 (configuration not stated),.,.,57*,.
N=C1/C(=C\c2coc3ccccc3c2=O)C(=O)N=C2SC=CN12,0,?,72*,-7

# Compound activity as filed in PubChem BioAssay.
